Reference: the supplement of paper PMC12636033
± gives the standard deviation of the averaged measurements. The full ranking holds about 33,000 sequences; the median of “E-score (rank enrichment, -0.5 to 0.5)” is about -0.0068, and the highest 2% start at about 0.24. This excerpt belongs to a sample that is enriched for the highest values.

System: muMax20 (Max(13-93) K31hArg/K57hArg, M65Nle)
Assay: PBM 8-mer E-score (E-score (rank enrichment, -0.5 to 0.5)); higher = stronger preferential binding
Description: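 Protein binding microarray (universal PBM chip covering all 10-mers in fixed probe flanks) with chemically synthesized human Max(13-93) bHLH-LZ analogs (not full-length Max) bearing noncanonical residues (hArg, Tha, Aib, Nle at 65) and aromatic Cys staples. Read-out per 8-mer (and its reverse complement): E-score (rank-based enrichment, -0.5 to 0.5) and Z-score of median probe intensity.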

Row | Sequence | PBM 8-mer E-score
1 | ACCACGCA | -0.00629 ± 0.023
2 | GTGAATTA | 0.191 ± 0.067
3 | CTACATTC | 0.0325 ± 0.15
4 | GATGAATA | 0.24 ± 0.097
5 | CTCAGGAG | -0.162 ± 0.071
6 | CATAATTA | 0.237 ± 0.031
7 | AGAACTCC | -0.0617 ± 0.081
8 | GCACAACC | -0.23 ± 0.0046
9 | ACAACAAA | 0.163 ± 0.0084
10 | ATAGTAAT | 0.158 ± 0.027
11 | GTCCAGGA | -0.157 ± 0.032
12 | ACCGCGTG | 0.294 ± 0.022
13 | AGCATGTC | 0.0591 ± 0.078
14 | CACACGTA | 0.125 ± 0.018
15 | AATAATGG | 0.0129 ± 0.086
16 | TAACGGTA | 0.204 ± 0.011
17 | GATAATAC | 0.204 ± 0.073
18 | AACTCCCG | -0.034 ± 0.042
19 | CGCGACCA | -0.136 ± 0.0046
20 | GCGAAGCA | 0.0453 ± 0.032
21 | ATACAGTG | 0.2396 ± 0.0022
22 | AAAACAGG | -0.0042 ± 0.15
23 | AGGCACGA | 0.109 ± 0.032
24 | GATGTTGA | -0.00209 ± 0.012
25 | ACACGTGT | 0.469 ± 0.029
26 | GATAGTCA | 0.117 ± 0.051
27 | ACCGCTAC | -0.215 ± 0.034
28 | ATATGATG | 0.193 ± 0.013

Row | Sequence | PBM 8-mer E-score
29 | CATATATA | 0.271 ± 0.095
30 | CTAGTAAC | 0.196 ± 0.0053
31 | CAAGAACA | -0.0329 ± 0.2
32 | AAGCCTAG | 0.0589 ± 0.067
33 | CTATAACA | 0.157 ± 0.085
34 | AATGTCTC | 0.00715 ± 0.052
35 | CAAAAACG | 0.111 ± 0.068
36 | CATGGTCA | 0.304 ± 0.047
37 | CCTCCCTA | -0.153 ± 0.075
38 | CACCAGGG | -0.137 ± 0.034
39 | GAAGGGCA | 0.156 ± 0.0064
40 | CGAGCCGA | -0.153 ± 0.036
41 | ATGTGTAC | 0.113 ± 0.057
42 | AACATTGA | 0.0179 ± 0.032
43 | TGTGAAAA | 0.289 ± 0.071
44 | ATGCGCAT | 0.295 ± 0.03
45 | AGATGTTG | -0.125 ± 0.12
46 | CAGTGGGG | -0.0911 ± 0.22
47 | ACCATATG | 0.159 ± 0.02
48 | CCTCAGTA | -0.184 ± 0.019
49 | CGAATATC | -0.0375 ± 0.072
50 | AAGTGATG | 0.129 ± 0.12
51 | AATCACGA | 0.00734 ± 0.13
52 | ATAACGTA | 0.24 ± 0.0069
53 | GACATATC | 0.135 ± 0.032
54 | CTGAGCTA | -0.17 ± 0.098
55 | CACGGGCG | -0.217 ± 0.14
